Bioassay records deposited in PubChem by several laboratories.
This is a sample that favours compounds with a hit; in the whole collection about 3.1% have one here.
LEDGF integ inh – blockers of LEDGF/p75-dependent integrase strand transfer – biochemical, TR-FRET, high throughput, primary screen; TR-FRET IN-LEDGF/p75 DNA integration, Eu/Cy5; inhibition, % at 3.7 µM; 370,000 compounds, 0.64% hits;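 active = inhibition above the screen-wide mean plus 3 SD, cut at about 13% in these data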;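 note: signal is the Cy5 over europium emission ratio at 671 and 618 nm; 0% = plate median of compound wells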
UHRF1 MBD2 ctr – UHRF1 methylated DNA binding inhibitors, primary screen, counter-screen for MBD2 inhibitor project, biochemical, TR-FRET, human UHRF1, single concentration; E3 ubiquitin-protein ligase UHRF1 (Homo sapiens), Q96T88; UHRF1 binding to methylated oligo; inhibition, % at 4.4 µM; 370,000 compounds, 0.75% hits; AID 687016, 2013;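 note: UHRF1 SRA domain binding a hemimethylated CpG hairpin DNA probe; 0% = median of test compound wells and 100% = reference inhibitor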
MBD2 DNA inh – inhibitors of MBD2 binding to methylated DNA, primary screen, biochemical, TR-FRET, DNA-binding domain, human; 370,000 compounds, 0.31% hits; MBD2 binding to methylated oligonucleotide; Methyl-CpG-binding domain protein 2 (Homo sapiens), Q9UBB5; inhibition, % at 4.4 µM; in the data active = inhibition above about 13%
KLK7 zymogen act – proKLK7 zymogen activators, primary screen, biochemical, fluorescence intensity | Kallikrein-7 (Homo sapiens), P49862 | purified proKLK7, EDANS-DABCYL substrate fluorescence; 100% is mature enzyme control, 0% vehicle | activation, % at 7 µM | 370,000 compounds, 0.9% hits | AID 652039, 2013;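 active = activation above the mean of all tested compounds plus 3 SD, computed per campaign excluding outliers beyond control limits, cut at about 13% in these data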
Neddylation inh – inhibitors of cullin neddylation, primary screen, biochemical, TR-FRET, uHTS, NAE and Ubc12; NEDD8-conjugating enzyme Ubc12 (Homo sapiens) + NEDD8-activating enzyme E1 regulatory …; calls only at 25 µM; 360,000 compounds, 0.58% hits; in the data active = inhibition above about 36%
Rin1 Abl inh – inhibitors of Rin1-Abl protein binding, primary screen, biochemical, TR-FRET; inhibition, % at 7.35 µM; AID 588664, 2011; Tyrosine-protein kinase ABL1 (Homo sapiens) + Ras and Rab interactor 1 (Homo sapiens), …; 360,000 compounds, 0.4% hits; in the data active = inhibition above about 5%, passing the limit was not always enough
UHRF1 ctr MBD2 – UHRF1 methylated DNA binding inhibitors, counter-screen for MBD2 inhibitor project, biochemical, TR-FRET, human UHRF1. 1,000 compounds, 25% hits. inhibition, % at 4.4 µM. UHRF1 binding to methylated oligonucleotide. shares compounds with MBD2 DNA inh;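 note: UHRF1 SRA domain binding a labeled hemimethylated CpG hairpin DNA; 0% = vehicle only and 100% = reference inhibitor with vehicle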
MBD2 DBD conf – inhibitors of MBD2 binding to methylated DNA, confirmation, biochemical, TR-FRET, DNA-binding domain, human; TR-FRET MBD2-DBD binding to methylated oligonucleotide; 1,000 compounds, 26% hits; inhibition, % at 4.4 µM; shares compounds with MBD2 DNA inh; in the data active = inhibition above about 14%
Active calls of the source: *; i = inactive; · = no result given. Cut-off read from the data, not from the text of the source, unless noted: active = inhibition above about 21%; inactive = the rest.

SMILES	LEDGF integ inh	UHRF1 MBD2 ctr	MBD2 DNA inh	KLK7 zymogen act	Neddylation inh	Rin1 Abl inh	UHRF1 ctr MBD2	MBD2 DBD conf
COCCn1c(C)cc(C(=O)COC(=O)c2cc3c(s2)CCC3)c1C	6	20	16*	-1	i	-2	23*	19*
CCC(=O)N1CCN(c2nc3ccc(Br)cc3s2)CC1	2	-1	5	0	i	0	·	·
O=C1c2cccc(NCCNCCO)c2C(=O)c2cccc(NCCNCCO)c21	6	93*	107*	-1	i	-21	93*	108*
Cc1ccccc1-n1nc2c(c1NC(=O)C(C)(C)C)CS(=O)(=O)C2	-1	10	7	-1	i	2	·	·
Cc1ccc2nc(-c3cccc(Cl)c3)c(Cc3ccsc3)n2c1	-1	20	13*	-1	·	·	9	5
COc1ccccc1NC=C1C(=O)OC(C)(C)OC1=O	2	5	7	-1	i	-6	·	·
CCCSC1=N/C(=C\C=C\c2ccco2)C(=O)S1	69*	95*	57*	1	i	3	27*	10
Cc1ccc(C)c(NC(=O)CN(C)C(=O)c2cccc(-n3cccc3)c2)c1	1	36*	22*	0	i	1	43*	33*
COc1ccc(S(=O)(=O)NC(C)C(=O)NCc2ccco2)cc1OC (configuration not stated)	-4	3	6	0	i	-2	·	·
CC1=C(C(=O)OCC(C)C)C(c2cc3c(cc2Br)OCO3)NC(=O)N1C (configuration not stated)	2	-3	4	0	i	-1	·	·
Cc1noc(C)c1COC(=O)c1cc(S(=O)(=O)N2CCOCC2)ccc1F	3	2	2	1	i	4	·	·
O=C1NC(=S)S/C1=C\c1ccc(SCc2ccccc2)o1	43*	82*	29*	-1	i	4	12	10
Cc1c(C2(O)CCCCC2)[nH]c2ccccc12	1	1	0	1	·	·	·	·
Cc1nn(-c2ccccc2)c2nc(Cl)c(C(=O)O)cc12	0	0	1	2	·	1	·	·
c1ccc(SC23CC4CC(CC(C4)C2)C3)nc1	-5	1	13*	0	i	0	8	3
O=C(COC(=O)CNC(=O)c1ccc(Cl)cc1)Nc1ccc(Cl)cc1C(F)(F)F	4	1	61*	-1	i	2	9	1
COC(=O)[C@H](C(C)C)N(Cc1cn(CC2CCCCC2)nn1)S(=O)(=O)c1ccc(F)cc1Br	4	19	17*	0	·	·	7	7
O=C(CCSc1ccc(Cl)cc1)N1CCN(S(=O)(=O)c2ccccc2)CC1	3	-2	2	0	i	-2	·	·
